Screening results from PubChem BioAssay.
Shown are actives, neighbours in structure and some others; about 19% of the full set was active somewhere.
ELG1 repair inh – qHTS screen for small molecules that inhibit ELG1-dependent DNA repair in human embryonic kidney (HEK293T) cells expressing luciferase-tagged ELG1 | HEK293T ELG1-luciferase reporter, luminescence, 16 h; DNA damage induced by 5-fluorouridine | Potency, µM (highest dose often 46.1 µM), inactives show top-dose activity change, negative = inhibition, actives largely listed as inhibitors | 330,000 tested, 2.3% active | AID 504467, 2011; note: potency is the fitted concentration of half-maximal effect; nearly all actives have a fitted effect of over 55% in size
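Cells (2,000 per well) received 5-fluorouridine plus test compound or DMSO and were incubated 16 hr at 37 °C, 5% CO2. Luciferase activity was read by luminescence 30 min after ONE-Glo addition; signal suppression marked inhibition of damage-induced ELG1 function.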
IL-1B inflam inh – qHTS for Inhibitors of Inflammasome Signaling: IL-1-beta AlphaLISA Primary Screen; 360,000 tested, 4.7% active; activity change, % at 57.5 µM; THP-1 LPS/ATP IL-1B secretion, AlphaLISA, 16 h; stronger effect = lower value; in the data active = activity change below about -50%; inconclusive = mostly about -30% to -49%
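Secreted IL-1B measured by AlphaLISA bead assay after 16 h compound exposure of THP-1 cells; compounds (final up to 57.5 uM) added 1 h before LPS (250 ng/mL) and ATP (1.25 mM) stimulation; lower signal means less secretion.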
DT40 TDP1 CPT – qHTS for Inhibitors of human tyrosyl-DNA phosphodiesterase 1 (TDP1): qHTS in cells in presence of CPT. chicken DT40 Tdp1-/-;hTDP1 cells + 20 nM CPT, ATP luminescence, 48 h. Potency, µM (highest dose often 46.2 µM), for inactives: top-dose activity change, negative = growth inhibition, actives largely listed as inhibitors. 420,000 tested, 12% active. AID 686979, 2013; note: potency is the fitted concentration of half-maximal effect; nearly all actives have a fitted effect of over 55% in size
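Chicken DT40 Tdp1-/- cells complemented with human TDP1, 400 cells/well, exposed to compounds plus 20 nM camptothecin for at least 48 h at 37 C; viability read as ATP content by CellTiter-Glo luminescence.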
HT1080 IDH1KD tx – qHTS for induction of synthetic lethality in tumor cells producing 2HG: qHTS for the HT-1080-IDH1KD cell line. AID 686971, 2013. 360,000 tested, 2% active. HT-1080 IDH1 knockdown viability, ATP luminescence, 48 h. Potency, µM (doses to about 46.1 µM), inactives show top-dose activity, negative = toxicity, usual class: cytotoxic;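 note: potency is the fitted concentration of half-maximal effect; 0% = DMSO wells and -100% = cell-free medium wells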
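After a 2 h attachment period, IDH1KD HT-1080 cells took pin-transferred compound for 48 h at 37 °C; ATP-based luminescence after 10 min room-temperature reagent incubation reported viability.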
DT40 TDP1 no CPT – qHTS for Inhibitors of human tyrosyl-DNA phosphodiesterase 1 (TDP1): qHTS in cells in absence of CPT | 420,000 tested, 15% active | Potency, µM (top dose mostly 46.2 µM), for the others: top-dose activity change, negative = growth inhibition, usual class: inhibitors | AID 686978, 2013 | DT40 Tdp1-/- hTDP1 cells, no CPT, ATP luminescence, 48 h; note: potency is the fitted concentration of half-maximal effect; nearly all actives have a fitted effect of over 55% in size
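Stably hTDP1-transfected Tdp1-null chicken DT40 cells were treated with library compounds minus camptothecin and grown for at least 48 hr at 37 °C, after which cellular ATP was quantified by luminescence.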
HT1080-NT tox – qHTS for induction of synthetic lethality in tumor cells producing 2HG: qHTS for the HT-1080-NT fibrosarcoma cell line; HT-1080-NT fibrosarcoma viability, CellTiter-Glo ATP luminescence, 48 h; Potency, µM (titrated, usually from 46.1 µM), for the others: at the top dose activity, negative = less viability, usual class: cytotoxic; 360,000 tested, 1.6% active;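 note: NT is the 2HG producing partner of a matched IDH1 knockdown line; potency is the fitted concentration of half-maximal effect; 0% = DMSO-treated cells and -100% = media-only wells without cells; nearly all actives have a fitted effect of over 55% in size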
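Fibrosarcoma NT cells, 750 per well in 5% FBS RPMI, were exposed to compound for 48 hours. Viability: CellTiter-Glo luminescence.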
* hit, by the source's call; ? = inconclusive; nt = no result shown. Unless noted, calls come from the whole dose curve; as a rule, active = well fitted curve in the direction sought with a large enough effect; inconclusive = small, poorly fitted or top-dose-only effect, or another doubt; inactive = no such curve, though single readings can be large; an effect the other way counts as inactive or inconclusive. Unless noted, % is set by controls: 0 for no effect and ±100 for the full control effect.

SMILES	ELG1 repair inh	IL-1B inflam inh	DT40 TDP1 CPT	HT1080 IDH1KD tx	DT40 TDP1 no CPT	HT1080-NT tox
O=C(Nc1ccccc1)Nc1ccc(Cl)c(S(=O)(=O)N2CCOCC2)c1	?	?	?	-25%	?	-18%
O=C(Nc1cccc(C(F)(F)F)c1)c1ccc2c(c1)nnn2C1CCCC1	nt	nt	?	nt	8.2µM*	nt
COc1ccc(/C(N)=N/OC(=O)CSc2ccccc2)cc1	?	-60*	-3%	0%	-15%	17%
N#C/C(=C\c1ccc(N2CCOCC2)o1)C(=O)NCC1CCCO1 (stereo not drawn)	?	-6	-22%	17%	-17%	10%
COc1ccc(CN2[C@@H](CC(C)=O)c3ccc(/C=C/C(C)=O)cc3S2(=O)=O)cc1	nt	-102*	7.3µM*	?	9.2µM*	?
C=CCC[C@H](Cc1ccc(F)cc1)C(=O)OC[C@@H]1CCCN1C(=O)[C@@H](CC=C)CC(=O)NCCO	-1%	6	?	-5%	21µM*	7%
O=C(Cc1ccc(-c2ccccc2)cc1)Nc1ccccn1	?	-69*	1%	-25%	?	-13%
COc1cc(/C=N/NC(=O)c2cccs2)ccc1O	?	4	-15%	-5%	1%	8%
CC[C@]12c3[nH]c4cc(-c5ccco5)ccc4c3CCN1C(=O)[C@@H](CC(=O)NCc1ccco1)C[C@@H]2C(=O)N1CCN(C(=O)C2CC2)CC1	-8%	-16	16µM*	-5%	16µM*	-3%
O=C(O)c1ccc(/C=N/Nc2ccc(F)cc2F)cc1	?	3	14%	5.2µM*	2%	3.3µM*
COc1cc(F)ccc1-c1cc(C(=O)NCc2cc(C(F)(F)F)cc(C(F)(F)F)c2)[nH]n1	nt	24	?	?	-16%	2%
Fc1cc(Cl)ccc1NC1=NCCCCC1	12%	-67*	-12%	1%	-3%	3%
Cc1oc(-c2cccc(Br)c2)nc1CN1CCC(C(=O)NCCc2ccc(Cl)cc2)CC1	nt	nt	16%	nt	?	nt
Cc1nnsc1-c1nc2ccccc2n1C(CCc1ccccc1)c1nc2ccccc2[nH]1 (stereo not drawn)	nt	-26	?	-30%	?	-2%
Cn1ccc2c(-c3cccc(C=O)c3)cc3c(c21)C1CCC3C1 (stereo not drawn)	nt	-8	23µM*	?	?	?
COc1ccc(-c2c(NC(=O)c3ccco3)oc3c(C)cccc3c2=O)cc1OC	-3%	-20	?	-11%	?	-19%
CC(C)CCNC(=O)c1cc(-c2cccs2)nc2ccccc12	-24%	24	?	-17%	?	-17%
Cc1cc(C(=O)CS(=O)(=O)c2ccc(F)cc2)cc(C)c1O	?	-4	19%	-1%	-7%	0%
O=C(COC(=O)/C=C/c1ccc(S(=O)(=O)N2CCOCC2)cc1)NCc1ccc2c(c1)OCO2	18%	-11	?	-19%	?	-8%
COc1ccccc1-c1c(C)[nH]n2c(=O)c(Cc3ccccc3)c(C)nc12	?	0	?	2%	?	1%
CCNc1ncc2nc(-c3cc(F)cc(F)c3)c(=O)n(-c3ccccc3)c2n1	nt	nt	0%	nt	?	nt
O=S(=O)(Oc1ccccc1)c1ccc(Cl)c(Cl)c1	nt	-13	13%	20%	-15%	25%
